Data reported in publication PMC5540273 (PLoS ONE, 2017).

Columns and labels:
Settings in all cases: concentration: 1 μM,replicates: in singlicate; n = 1
MLK1 = system: T1, MLK1
T1 construct: gene MAP3K9

MLK2 = system: MLK2
MLK3 = system: MLK3
MRCKA = system: MRCKA
MRCKB = system: T2, MRCKB
T2 construct: gene CDC42BPB

MST1R = system: MST1R
MST1 = system: T3, MST1
T3 construct: gene STK4

MST2 = system: T4, MST2
T4 construct: gene STK3

MST3 = system: T5, MST3
T5 construct: gene STK24

MST4 = system: MST4
MTOR = system: MTOR
MUSK = system: MUSK
MYLK2 = system: MYLK2
MYLK4 = system: MYLK4
MYLK = system: MYLK
MYO3A = system: MYO3A
MYO3B = system: MYO3B
NDR1 = system: T6, NDR1
T6 construct: gene STK38

NDR2 = system: NDR2
NEK10 = system: NEK10
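Further: KINOMEscan kinase panel screen.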

Compound	%Inh (MLK1) [%]	%Inh (MLK2) [%]	%Inh (MLK3) [%]	%Inh (MRCKA) [%]	%Inh (MRCKB) [%]	%Inh (MST1R) [%]	%Inh (MST1) [%]	%Inh (MST2) [%]	%Inh (MST3) [%]	%Inh (MST4) [%]	%Inh (MTOR) [%]	%Inh (MUSK) [%]	%Inh (MYLK2) [%]	%Inh (MYLK4) [%]	%Inh (MYLK) [%]	%Inh (MYO3A) [%]	%Inh (MYO3B) [%]	%Inh (NDR1) [%]	%Inh (NDR2) [%]	%Inh (NEK10) [%]
CCCC(=O)Nc1n[nH]c2ncccc12 [SB-601436]	0	0	1	0	0	12	0	0	0	0	0	0	0	0	2	0	12	9	0	0
C[C@@H](Oc1cc(-n2cnc3ccc(-c4ccncc4)cc32)sc1C(N)=O)c1ccccc1Cl [GSK483724]	0	23	31	0	10	44	24	21	0	0	32	28	48	94.9	13	0	0	10	0	12
FC(F)(F)c1cc(Br)cc(Nc2nccc(-c3cnn4ncccc34)n2)c1 [GW810578]	0	17	11	0	0	0	5	0	0	17	0	18	1	29	8	9	8	19	13	40
CCn1c(-c2nonc2N)nc2cncc(Br)c21 [SB-738004]	0	0	12	11	0	19	0	6	19	0	15	0	16	16	31	39	3	38	35	43
CN(c1cccc(CNc2nc(Nc3ccc4c(c3)CC(=O)N4)ncc2C(F)(F)F)c1)S(C)(=O)=O	93.3	82	87	0	0	15	0	10	16	2	24	58	74	24	0	0	1	49	0	0
O=C(Nc1cccc(C(F)(F)F)c1)c1cccc(Oc2ccc3nccn3n2)c1	9	7	8	23	3	3	29	0	0	28	0	12	0	0	6	0	0	80	0	0
CC(=O)Nc1ccc(-c2cc3ncnc(SCC(=O)O)c3s2)cc1	0	18	0	0	0	25	2	16	24	2	3	12	9	14	6	5	0	0	8	25
COc1cc2nccc(Nc3ccc(Oc4ccccc4)cc3)c2cc1OC.Cl [GI261656]	0	0	15	0	0	30	0	0	0	0	10	0	0	0	7	6	0	0	29	18
Cn1cc(-c2cccc3c(N)c(C(N)=O)nnc23)cn1	8	2	2	20	3	24	23	2	51	40	0	3	0	81	33	15	23	8	23	48
Cn1ccc2ncnc(Oc3ccc(NC(=O)Nc4cc(C(C)(C)C)on4)c(Cl)c3)c21	11	21	0	13	0	73	0	0	6	0	37	80	13	0	17	0	40	0	1	0
Cc1cccc(-c2nc(Nc3ccncc3)c3sccc3n2)n1 [GW869641]	3	34	19	67	98.5	0	37	17	5	40	75	0	4	0	35	9	21	35	0	24
NC(=O)c1ccc(-c2cc3ncnc(SCC(=O)O)c3s2)cc1	0	0	0	0	0	21	0	0	0	0	39	0	0	0	0	0	3	31	0	0
Cc1n[nH]c2cc(Nc3ccnc(Nc4cccc(CN5CCOCC5)c4)n3)ccc12 [GW682569]	89	38	58	1	0	34	0	26	14	0	14	15	9	17	21	22	0	25	14	9
CSc1nccc(-c2c(-c3ccc(F)cc3)ncn2CCCN2CCOCC2)n1.Cl [SB-217146]	0	28	0	0	0	0	0	0	6	0	35	0	0	0	5	21	8	42	26	14
CN(c1ccccc1CNc1nc(Nc2ccc3c(c2)CC(=O)N3)ncc1C(F)(F)F)S(C)(=O)=O	95.4	77	92.9	0	0	65	14	70	30	77	21	71	4	2	0	0	0	33	12	0
CS(=O)(=O)Nc1ccc(-c2ccnc3[nH]ccc23)cc1 [GSK993273]	4	33	10	12	9	34	11	5	20	11	9	24	27	95.5	43	0	0	20	6	71
COc1cccc(C2=C(Nc3cccc(Cl)c3)C(=O)NC2=O)c1 [SB-341556]	0	16	0	0	0	0	100	22	0	0	8	9	0	23	0	0	0	0	0	73
COc1cc2ncn(-c3cc(OCC4CCCCC4)c(C(N)=O)s3)c2cc1OC [GSK204559]	12	33	34	0	0	35	11	0	0	0	7	4	9	85	20	0	0	11	0	4
CS(=O)(=O)c1cccc(CNc2nc(Nc3ccc4c(c3)[C@@H]3C[C@@H]4CNC3=O)ncc2C(F)(F)F)c1	99.8	84	98.1	0	0	0	0	18	15	0	12	26	12	0	12	13	54	85	6	0
Cc1ccn2nc(-c3ccc(F)cc3)c(-c3ccncc3)c2c1.Cl [GW457859]	0	0	0	24	3	36	0	0	14	0	8	0	23	0	26	48	0	13	40	0
